Most compounds without a hit are left out; they make up all but 21% or so of the library.
Cycloheximide cs = Cycloheximide Counterscreen for Small Molecule Inhibitors of Shiga Toxin; cell reporter, cycloheximide protein synthesis inhibition counterscreen; max response, %; 300,000 compounds, 12% hits; AID 2314, 2010; in the data active = max response mostly above about 13%, no sharp cut-off; inactive = mostly below about 14%; note: read at 38.3 µM for the half of the compounds with a filed dose
Pf growth 48h = Primary qHTS for delayed death inhibitors of the malarial parasite plastid, 48 hour incubation | Potency, µM (highest dose often 28.7 µM), usual class: inhibitors | P. falciparum luciferase growth in erythrocytes, 48 h | AID 504832, 2011 | 310,000 compounds, 5.9% hits
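Luciferase-expressing parasites in RBCs, 2% Hct / 0.1% parasitemia final; RPMI 1640 + 0.5% Albumax; 37 C, 5% CO2, one generation; luminescence read-out, lower signal = inhibition.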
Pf growth 96h = Primary qHTS for delayed death inhibitors of the malarial parasite plastid, 96 hour incubation. P. falciparum luciferase reporter growth, 96 h. Potency, µM (doses to about 28.7 µM), usual class: inhibitors. 320,000 compounds, 6.9% hits. AID 504834, 2011
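P. falciparum expressing integrated firefly luciferase grown in erythrocytes (2% hematocrit, 0.05% parasitemia final) with compounds for 96 hours at 37 C, 5% CO2. Growth inhibition read as loss of luminescence after adding luciferase detection reagent.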
Shiga inhibitor = A qHTS for Small Molecule Inhibitors of Shiga Toxin. inhibition, % at 38.7 µM. Vero cells, Shiga toxin protein synthesis inhibition reporter. 290,000 compounds, 9.2% hits; in the data active = inhibition mostly above about 28%, no sharp cut-off; inactive = mostly below about 43%
Large screens that a line does not name were inactive. Unless noted, calls come from the whole dose curve; as a rule, active = well fitted inhibition curve with a large enough effect; inconclusive = small, poorly fitted or top-dose-only effect, or another doubt; inactive = no such curve, though single readings can be large or run the other way.

CC1CCCCC1NC(=O)c1ccc(CNc2c(N3CCCC3)c(=O)c2=O)cc1 (stereo not drawn)	Pf growth 96h 8.28µM
CCOc1cc(N2CCOCC2)c(OCC)cc1NC(=O)c1c(C)noc1C	none (no result: Cycloheximide cs, Shiga inhibitor)
CC(OC(=O)Cn1[nH]c(=O)c2ccccc2c1=O)C(=O)NC1(C#N)CCCCC1 (stereo not drawn)	Pf growth 48h 10µM, Pf growth 96h inconclusive (no result: Cycloheximide cs, Shiga inhibitor)
O=C(COc1ccc(OCc2ccccc2)cc1)NN=C1CCCC1	Pf growth 96h inconclusive
O=C(NCc1ccccc1F)C1CCCN1C(=O)Nc1ccc(Cl)cc1 (stereo not drawn)	none
O=C(OCc1nnc(-c2ccccc2)o1)c1ccc(CO)cc1	none
COCCCNC(=O)CCc1nc2cccnc2n1Cc1ccccc1	Pf growth 96h 8.28µM
Cc1ccnc(NC(=O)Nc2ccc(F)cc2)c1	Cycloheximide cs 35, Shiga inhibitor 69
CC(C)CN1C(=O)C(=O)N(CC(=O)N2CCN(c3ccccc3)CC2)C1=O	none (no result: Cycloheximide cs, Shiga inhibitor)
CCc1nnc(NC(=O)CN2CCN(Cc3ccccc3Cl)CC2)s1	none
COc1ccc(OC)c(CCNC(=O)C(C)n2nc(C)c3c(C)n(-c4ccccc4)nc3c2=O)c1 (stereo not drawn)	Pf growth 96h 12µM
O=C(Nc1ccc2c(c1)S(=O)(=O)N=C1CCCCCN12)c1ccccc1Cl	Pf growth 48h inconclusive, Pf growth 96h inconclusive
O=C(N/N=C/c1c[nH]c2ccccc12)c1ccn(Cc2ccc(Cl)cc2)n1	Pf growth 96h inconclusive
CCS(=O)(=O)Nc1cccc(C2=NN(S(C)(=O)=O)C(c3ccccc3)C2)c1 (stereo not drawn)	none
CCCCn1c(N)c(N(CC)C(=O)c2ccc([N+](=O)[O-])c(C)c2)c(=O)[nH]c1=O	none
CC1Oc2ccccc2N(CC(=O)c2cccc(Cl)c2)C1=O (stereo not drawn)	none (no result: Pf growth 96h)
COc1ccccc1CNC(=O)C(C)NS(=O)(=O)c1ccc(Br)cc1 (stereo not drawn)	Pf growth 48h inconclusive, Pf growth 96h inconclusive
CC(Oc1ccc(Br)cc1)C(=O)Nc1cc(Cl)ccc1N1CCN(C)CC1 (stereo not drawn)	Pf growth 48h 12µM, Pf growth 96h 12µM (no result: Cycloheximide cs, Shiga inhibitor)
CCOC(=O)C1=C(C)NC2=C(C(=O)CC(C)(C)C2)C1c1coc2ccccc2c1=O (stereo not drawn)	Pf growth 48h inconclusive
COCCNC(=O)CN(c1cc(Cl)ccc1OC)S(=O)(=O)c1ccc(C)c([N+](=O)[O-])c1	Pf growth 48h inconclusive
CCN(CC)C(=O)Cn1cc(C(=O)C(=O)NCc2ccco2)c2ccccc21	Pf growth 48h inconclusive
CC1(c2ccc(Cl)cc2)NC(=O)CS1 (stereo not drawn)	Pf growth 96h 0.262µM
O=C(N/N=C/c1c[nH]c2ccccc12)c1cccs1	Cycloheximide cs 45, Shiga inhibitor 94
CCOC(=O)C1CCCN(C/C(O)=C(\C#N)c2nc(-c3ccccc3)cs2)C1 (stereo not drawn)	Pf growth 96h 13.1µM
Cc1ccc(-c2cc(C(=O)Nc3c(C#N)cnn3C)no2)cc1	Cycloheximide cs 13.7, Shiga inhibitor 56.0 (no result: Pf growth 96h)
CSCCCNC(=S)N1CCN(c2ccc(C(C)=O)cc2)CC1	Pf growth 48h inconclusive, Pf growth 96h 12µM
CN(C(=O)c1ccc(OC2CCN(CCc3ccccc3)CC2)cc1)C1CCOCC1	Pf growth 96h 9.28µM
O=c1c2ccccc2c2ccccc2c(=O)n1Cc1ccco1	none
COc1ccc(-n2ncc(C(C)NS(=O)(=O)c3cccs3)c2C)cc1 (stereo not drawn)	Pf growth 48h inconclusive
Cc1sc(NC(=O)c2cc(-c3ccc(Cl)cc3)nc3ccccc23)c(C(N)=O)c1C	Pf growth 48h inconclusive
COc1ccc(NC(=O)c2ccc3nccnc3c2)cc1	Cycloheximide cs 37.1, Shiga inhibitor 87.8
CCCn1c(SCC(=O)NCc2ccc(Cl)cc2)n[nH]c1=O	none
Cc1ccc(N2C(=O)Nc3ccc(Br)cc3C2(O)C(=O)NCCN(C)C)cc1C (stereo not drawn)	Pf growth 96h inconclusive (no result: Pf growth 48h)
CCOC(=O)/C=C/C(=O)Nc1ccc(S(=O)(=O)Nc2nccs2)cc1	Pf growth 48h inconclusive
CC(C)(C)OC(=O)N[C@@H](Cc1ccccc1)C(=O)N[C@@H](CO)[C@H](O)[C@@H]1C[C@@H]1C(=O)NC1CC1	Pf growth 96h inconclusive
Cc1ccc(F)cc1CNC(=O)C1CCC(=O)N(CC2CCCCC2)C1 (stereo not drawn)	none
CC(C)=N/N=C1\NC(=O)C(C)S1 (stereo not drawn)	Cycloheximide cs 29.5, Pf growth 48h 4.65µM, Pf growth 96h 1.17µM
CCOC(=O)C1(Cc2cccc(OC)c2)CCN(Cc2ccccc2OC)CC1	none
O=C(Nc1ccc(Cl)cc1)N1CCOCC1	Cycloheximide cs 14, Pf growth 96h inconclusive (no result: Shiga inhibitor)
Cc1ccccc1CC(=O)Nc1ccc2c(C)cc(=O)oc2c1	Pf growth 96h inconclusive
CCOc1ccc(-c2c(=O)n(OCC)c3ccccc3[n+]2[O-])cc1	Cycloheximide cs 24 (no result: Pf growth 48h)
O=C(Nc1nccs1)c1ccc(COc2ccccc2)o1	Cycloheximide cs 50.2, Shiga inhibitor 83.8
COCCn1c(C)cc(C(=O)COC(=O)c2ccccc2Br)c1C	none
N/C(=N\OC(=O)CC1CCCCC1)c1cccc([N+](=O)[O-])c1	Cycloheximide cs 35.1, Shiga inhibitor 82.8
O=C(NC(c1ccccc1)C(Cl)Cl)c1ccccc1 (stereo not drawn)	Pf growth 96h 2.6µM
O=C(NCCOCc1ccccc1)C(c1ccccc1)c1ccccc1	Pf growth 48h inconclusive
COc1cccc(N2CCN(C(=O)C3CCN(S(=O)(=O)c4cccs4)CC3)CC2)c1	none
Cc1cc(/C(N)=N/OC(=O)Nc2ccc(Cl)cc2)no1	Cycloheximide cs 27, Shiga inhibitor 55
Cc1ccc(C(=O)N2CCCCC2)cc1S(=O)(=O)N1CCCCCC1	Pf growth 48h inconclusive, Pf growth 96h 8.28µM
Cc1nn(-c2ccccc2)c(Cl)c1C1C(C#N)=C(N)Oc2c1c(C)nn2-c1ccccc1 (stereo not drawn)	Pf growth 48h 10.4µM, Pf growth 96h 10.4µM
CCCCCNC(=O)c1cn(CC)c2cc(N3CCN(C)CC3)c(F)cc2c1=O	Pf growth 48h inconclusive, Pf growth 96h 15µM
CCOC(=O)c1sc(Nc2nc(C)cc(C)n2)nc1C	Pf growth 48h inconclusive, Pf growth 96h inconclusive
CC(C#N)Sc1ccc(S(=O)(=O)N(C)C2CCCCC2)cn1 (stereo not drawn)	none (no result: Cycloheximide cs, Shiga inhibitor)
O=C(Nc1cccc(-n2cccn2)c1)C1CCCN(Cc2cc3ccccc3[nH]2)C1 (stereo not drawn)	Pf growth 48h inconclusive
CC(Sc1nnc2n1CCCCC2)C(=O)Nc1cccc(S(=O)(=O)N2CCOCC2)c1 (stereo not drawn)	none (no result: Cycloheximide cs, Shiga inhibitor)
COc1ccc(CCNC(=O)c2ccc3c(c2)OCCO3)cc1	Cycloheximide cs 35, Shiga inhibitor 84
O=C(c1cc(COc2ccc(F)cc2Cl)on1)N1CCSCC1	Cycloheximide cs 62.5, Pf growth 96h inconclusive, Shiga inhibitor 67.2
CC(C)CN(C(=O)CN1CCN(c2ccc([N+](=O)[O-])cc2)CC1)c1c(N)n(CC(C)C)c(=O)[nH]c1=O	Pf growth 96h inconclusive
O=C(Nc1ccccc1-c1nnn(CC(=O)N2CCCc3ccccc32)n1)c1ccc(Cl)cc1	Pf growth 48h inconclusive, Pf growth 96h 12µM
CC(=O)Oc1ccc(C(=O)Nc2cc(C)on2)cc1	Cycloheximide cs 30, Shiga inhibitor 88
CCOc1ccc(C2C=C(c3ccc(C)cc3)Nc3ncnn32)cc1 (stereo not drawn)	Pf growth 48h 10µM

Screens: PubChem, National Center for Advancing Translational Sciences (NCATS)
